Among the data in PubChem BioAssay (NCI) are growth values, retold here.

The panel holds about 83,000 compounds, 20% with a hit somewhere; the sample as a whole holds those more often.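 Activity criterion: percent growth below 10, measured after cells in 96-well plates were exposed to a single compound concentration for 48 hours.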 Calls of active or inactive are those of the source.

The assay deals with MOLT-4 leukemia. The assay can be described thus: NCI-60 one-dose screen, 48 h (100 = growth as untreated, 0 = no growth, -100 = all killed). As to conditions: 10 µM unless noted.
`Cn1cc(-c2csc(-c3ccc(Cl)cc3)n2)c2cccnc21`: the growth was 2.44% [100 µM] (active).
Consider `COc1cc(-c2nc(SCCC(C)C)nc(Nc3ccccc3Cl)c2C#N)cc(OC)c1OC`, for which the growth was 87.4% (inactive).
Consider `CCn1c(=S)[nH]c2c(=O)n(C)c(=O)n(C)c21`, for which the growth was 98.2% (inactive).
For `c1ccc(CNc2c3ccccc3nc3ccccc23)cc1`, the growth is 15.5% (inactive).
`COCCn1c(-c2csc(-c3cn(C)c4ccc(OC)cc34)n2)cc2cccnc21`: the growth was 54.4% (inactive).
With `CCOC(=O)CSc1ncnc2c1c(-c1ccccc1)c(-c1ccccc1)n2-c1ccc(C)cc1`, the growth is 67.4% (inactive).
On to `COc1cc2oc(-c3cccc(NC(=O)c4cccc(Br)c4)c3)cc(=O)c2c(OC)c1OC`, for which the growth was 41.7% (inactive).
As to `Cc1ccc(Cl)cc1Nc1nc(C(F)(F)F)ccc1C(=O)N/N=C/c1cccnc1`, the growth was 3.8% (active).
`Cn1c(=O)c2c(nc(NC3=NS(=O)(=O)c4ccccc43)n2CC(=O)N2CCc3ccccc32)n(C)c1=O`: the growth is 112% (inactive).
Then `Cc1cccc(Cl)c1NC(=O)c1ccc2nc(NC(=O)NCCN(C)C)sc2c1`, with 80.2% (inactive); and `CCOC(=O)c1c(C)nc2c(c1N)CC(=O)N2Cc1cc(F)cc(Cl)c1`, with 95.9% (inactive); and `COC(C(=O)[C@@H](O)[C@@H](C)O)[C@@H]1Cc2cc3cc(O[C@H]4C[C@@H](O[C@H]5C[C@@H](O)[C@H](O)C(C)O5)[C@H](O)C(C)O4)cc(O)c3c(O)c2C(=O)[C@H]1O[C@H]1C[C@@H](O[C@H]2C[C@@H](O[C@H]3C[C@@H](OC)[C@H](O)C(C)O3)[C@@H](O)C(C)O2)[C@H](O)C(C)O1` (some centres not stated), with 48.2% (inactive).
